This assay addresses Solute carrier family 2, facilitated glucose transporter member 1 (Homo sapiens) (UniProt P11166). The experiment in a line: ST_JUDE_LEISH: Cytotoxicity at 2uM final concentration against transgenic Leishmania Mexicana promastigotes LmGLUT1 that are glucose transport deficient and complemented with the human glucose transporter GLUT1. Activity is measured by DNA content using SYBR green in vitro. The assay is classed as functional.
Sequence of Solute carrier family 2, facilitated glucose transporter member 1 (Homo sapiens) (P11166 whole entry): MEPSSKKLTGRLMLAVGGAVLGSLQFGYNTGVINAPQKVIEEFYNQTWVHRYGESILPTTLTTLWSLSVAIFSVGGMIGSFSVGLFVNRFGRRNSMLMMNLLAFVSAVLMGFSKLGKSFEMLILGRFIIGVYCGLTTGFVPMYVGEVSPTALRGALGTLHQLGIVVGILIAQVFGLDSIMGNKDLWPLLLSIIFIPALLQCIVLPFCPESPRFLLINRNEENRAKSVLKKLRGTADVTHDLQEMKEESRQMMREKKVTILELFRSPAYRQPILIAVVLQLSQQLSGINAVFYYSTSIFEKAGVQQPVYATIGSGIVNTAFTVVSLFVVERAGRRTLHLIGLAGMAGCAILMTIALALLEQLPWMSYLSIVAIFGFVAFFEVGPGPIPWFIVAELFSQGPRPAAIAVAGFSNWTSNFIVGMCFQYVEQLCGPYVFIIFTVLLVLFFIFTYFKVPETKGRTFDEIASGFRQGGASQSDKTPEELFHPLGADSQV
Broadly, the inhibition is the relative decrease from the control value, in per cent. Consider `CC(C)(C)c1ccc(-c2ccccc2CNC(=O)c2cccc(O)c2)cc1`, for which the inhibition came to 6.97%.

Consider `CCCCCCc1cc(OC)c(OC)cc1C(C)Nc1ccnc2cc(Cl)ccc12` (stereo not given), for which the inhibition came out at 8.21%.

As for `Cc1cc(=O)c(-c2ccc(OCCSc3ccc(C(F)(F)F)cn3)cc2)c(C)[nH]1`, the inhibition amounted to 2.89%.

As for `Cc1ccc(NC(=O)NC2CCN(CCC(NC(=O)Cc3ccccc3)c3ccc(Cl)c(Cl)c3)CC2)cc1` (stereo not given), the inhibition was -2.11%.

For the molecule `NC(=O)c1ccccc1Nc1nc(Nc2cc[nH]n2)ncc1Cl`, the inhibition came out at 6.52%.

In the case of `COc1cc2nccc(Nc3ccc(NC(=O)c4ccc(C)cc4)c(O)c3)c2cc1OC`, the inhibition was determined as 6.88%.

With `CN(CCO)Cc1ccc(-c2ccc(NS(=O)(=O)c3cccc4cccnc34)cc2)cc1`, the inhibition came out at 75.1%.

As to `O=C(N[C@@H](CC1CCCCC1)C(=O)NC1CC1)c1ccc(O)c(-c2cccc(C(F)(F)F)c2)c1`, the inhibition was determined as 3.48%.

In the case of `Cc1cccc2nc(-c3ccc(-c4cccc(NC(=O)c5cncn5C)c4)s3)[nH]c12`, the inhibition amounted to 0.66%.

Turning to `CCN(CC)CCN(Cc1ccc(-c2ccc(C(F)(F)F)cc2)cc1)C(=O)Cn1c(CCc2cccc(F)c2F)cc(=O)c(C)c1C`, the inhibition was 11.5%.

For the molecule `N#CCCN1CCN(Cc2ccc(-c3ccc(-c4nc5cc(F)ccc5[nH]4)s3)cc2)CC1`, the inhibition was determined as 5.49%.

In the case of `COc1ccccc1NS(=O)(=O)c1cc(C(=O)Nc2ccc(N3CCOCC3)c(S(=O)(=O)Nc3ccccc3Cl)c2)ccc1Cl`, the inhibition worked out at 3.2%.

Turning to `Nc1nccc2ccc(-c3ccc(NC(=O)Nc4cc(C(F)(F)F)ccc4F)cc3)cc12`, the inhibition turned out to be 0.91%.

`O=C(NC1CC1)c1ccc(N2CCC(Cc3ccccc3)CC2)c([N+](=O)[O-])c1`: the inhibition was determined as 0.6%.

For `Brc1cc(CNCCCNc2nc3ccccc3[nH]2)sc1Br`, the inhibition came to 6.22%.

`O=C(NCCCCN1CCC(c2ccc3ccccc3c2O)CC1)c1ccc(-c2ccc(Cl)cc2)cc1`: the inhibition was determined as 5.43%.

For the molecule `CCCCCCCN1CC[C@@H](C[C@H](N)Cc2ccnc3ccc(OC)cc23)[C@@H](CC)C1`, the inhibition was 0.24%.

Consider `COc1cc2nc(N[C@@H](CO)c3ccccc3)nc(NCc3ccccc3)c2cc1OC`, for which the inhibition was determined as 1.12%.

Take `O=S(=O)(NCCN1CCCC1)c1cccc(-c2cccc(CNCc3ccccc3)c2)c1`: the inhibition was 20%.

Take `Cc1[nH]c(C)c(-c2ccc(CCc3ccc(F)cc3F)cc2)c(=O)c1Cl`: the inhibition was found to be 0.89%.

Consider `Cc1cc(Nc2cccc(C#N)c2)nc(Nc2ccccc2C)n1`, for which the inhibition turned out to be 77.7%.

Turning to `COc1cc(Cc2cnc(N)nc2N)cc(OCCCCc2ccc([N+](=O)[O-])cc2)c1OC`, the inhibition was -1.12%.

As to `CCCC(C)Nc1nc(C)cc(N[C@@H](CC(C)C)C(=O)NCc2cccc(F)c2)n1` (stereo not given in full), the inhibition is 4.43%.

Turning to `COc1ccc(C=Cc2cc(=N)c3ccccc3[nH]2)cc1Br`, the inhibition came out at 1.57%.

As to `O=S(=O)(Nc1cccc(CCN2CCC(N3CCCCC3)CC2)c1)c1cccc(C(F)(F)F)c1`, the inhibition came out at 0.17%.

Turning to `Cc1cc(=O)c(-c2ccc(OCc3ccc(OC(F)(F)F)cc3)cc2)c(C)[nH]1`, the inhibition came to 7.02%.

As for `COC(=O)c1cc(/C(C)=N/Nc2nc3ccccc3[nH]2)ccc1O`, the inhibition stood at 4.85%.

Regarding `O=C(/C=C/c1ccc(Cl)c(Cl)c1)NCCCCCN1CCCC(C(=O)Nc2ccc(F)c(Cl)c2)C1` (stereo not given), the inhibition turned out to be 3.02%.

`O=C(Nc1ccccc1)OCCOc1ccc(CC2SC(=O)NC2=O)cc1` (stereo not given): the inhibition stood at 2.13%.

As for `CC1=C(C(=O)Nc2ccc(Cl)cc2)C(c2ccncc2)n2nc(C(F)(F)F)nc2N1` (stereo not given), the inhibition was found to be 3.72%.

As to `COc1cc2nc(NCCc3ccccc3)nc(NCc3ccc(C#N)cc3)c2cc1OC`, the inhibition amounted to 3.59%.

In the case of `COc1cc2nc(NCCCOC(C)C)n3nc(-c4ccccc4)nc3c2cc1OC`, the inhibition is 11.4%.

Take `CN(C(=O)Nc1ccc(F)cc1)C1CCN(CCCCCNC(=O)/C=C/c2ccc(Cl)c(Cl)c2)CC1`: the inhibition came out at 1%.

On to `CCN(CCCN1CCCCC1)c1cc(C)nc(Nc2ccc(OC)cc2)n1`, for which the inhibition was -2.3%.

`Fc1ccc2c(NN=Cc3ccccc3)ccnc2c1`: the inhibition was 2.29%.

Turning to `COc1cc(CNCCCCCCNCc2cc(OC)cc3ccccc23)c2ccccc2c1`, the inhibition was 10.8%.

As for `CC1(C)CNCc2cc(NC(=O)/C=C/c3ccc(Cl)cc3)ccc21`, the inhibition came to 0.41%.

In the case of `C=CCc1cc(C2CCN(CCCCNC(=O)c3ccc(-c4ccc(C#N)cc4)cc3)CC2)c(OCC(N)=O)c2c1CCCC2`, the inhibition turned out to be 0.81%.

Consider `CON(CCCN(C)C)C(=N)N`, for which the inhibition came to 0.55%.

Turning to `CCn1c(Sc2ccc(C#N)c([N+](=O)[O-])c2)nnc1-c1cccc(Cl)c1`, the inhibition was found to be 16.9%.

The values are drawn from ChEMBL document CHEMBL3433997, “St. Jude Leishmania screening dataset” (2016).
